In PubChem BioAssay AID743279 (National Center for Advancing Translational Sciences (NCATS), 2014):
Screen size: about 360,000 compounds; about 17,000 (4.7%) were called active. Inconclusive results (about 5%) are left out. This excerpt belongs to a sample that is enriched for actives. Unmarked numbers belong to inactive results. No stated cut-off is given here; in the data, active means activity change below about -50%; inconclusive means mostly about -30% to -49%; inactive means weaker than that.

Experiment: qHTS for Inhibitors of Inflammasome Signaling: IL-1-beta AlphaLISA Primary Screen
Conditions: THP-1 LPS/ATP IL-1B secretion, 16 h; at 57.5 µM, active compounds read low
How it was run: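 THP-1 cells pretreated 1 hr with compounds (up to 57.5 uM final), then stimulated with LPS (250 ng/mL final) plus ATP (1.25 mM final); secreted IL-1B measured by AlphaLISA after 16 hr, decreased signal indicating inhibition.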
On the % scale 0 is the no-effect control and ±100 the full control effect.

SMILES	activity change
COc1cc(OC)c(C(=O)NNC(=O)c2ccccc2-n2cccc2)cc1OC	3.76%
Cc1ccccc1C(OCC(O)CN1CCCCC1CCO)c1ccccc1 (configuration not stated)	-10.1%
Cc1cc(C)c2[nH]c(=O)c(C(c3nnnn3Cc3ccc4c(c3)OCO4)N3CCCC3)cc2c1 (configuration not stated)	-10.3%
CCOc1ccc(NS(=O)(=O)c2ccc(C(=O)NCC3CCCO3)cc2)cc1 (configuration not stated)	8.79%
COc1ccc(C=C2CCC3C(CCCC34OCCO4)C2=O)cc1 (configuration not stated)	-24.6%
O=C(Nc1cccc([N+](=O)[O-])c1)c1ccc2c(c1)OCO2	-4.35%
Cc1ccnc(-n2sc3ccccc3c2=O)n1	-95.9% (active)
O=c1nc(NO)ccn1C1CCCO1 (configuration not stated)	13.7%
CCOC(=O)N1CCC(NC(=O)Cn2cc3c(n2)CCCCC3)CC1	2.25%
CCOC(=O)c1c(NC(=O)CCl)sc(C(=O)N(CC)CC)c1C	-99.1% (active)
NC(CSC12CC3CC(CC(C3)C1)C2)C(=O)O (configuration not stated)	23.7%
C=CCC[C@H](Cc1ccc(F)cc1)C(=O)OC[C@H](C)NC(=O)[C@H](CC=C)CC(=O)N(CCO)Cc1ccccc1	-17.2%
C=C1C(=O)[C@]23C[C@H]1CCC2[C@@]1(C)C(C[C@@H]3O)[C@](C)(C(=O)O)CC[C@@H]1O (some centres not stated)	-91.2% (active)
Cc1ccc(-c2csc(NCCc3nc4cc(Cl)c(Cl)cc4n3CCOCCO)n2)cc1	-12.6%
COc1ccc(S(=O)(=O)N2CCOCC2)cc1NC(=O)COc1ccccc1	6.58%
CCOc1ccc(S(=O)(=O)NCCC(=O)NCC2CCCO2)cc1 (configuration not stated)	32.7%
Cc1cnc(NC(=O)c2ccccn2)s1	-99.9% (active)
Cc1ccc(-c2ccc(/C=N/NC(=O)CN3CCOCC3)o2)cc1[N+](=O)[O-]	-11%
NC(CSC(c1ccccc1)(c1ccccc1)c1ccc(-c2ccccc2)cc1)C(=O)O (configuration not stated)	1.83%
Cc1cccc2sc(N(CCCN(C)C)C(=O)CCS(=O)(=O)c3ccccc3)nc12	-96.3% (active)
CCc1cc(C(N)=O)c(NC(=O)c2ccc(OC)cc2)s1	-102% (active)
Cc1ccc(S(=O)(=O)CC(=O)NC(C)c2ccccc2)cc1 (configuration not stated)	0.147%
CCC(CC)COC(=O)C1=C(C)NC(=O)NC1c1ccc([N+](=O)[O-])cc1 (configuration not stated)	-2.87%
COC(=O)c1c(C)[nH]c(C(=O)/C=C/c2ccc(Cl)cc2)c1C	-3.64%
CCN(CC)C(=O)C1=C(C)N(Cc2ccc(OC)cc2)C(=O)C(CC(=O)NCc2ccco2)C1 (configuration not stated)	-25.2%
CCC(C)NC(=O)c1ccc(NC(=O)CC2SC(N3CCCCC3)=NC2=O)cc1 (configuration not stated)	-15.8%
Cc1ccnc(NS(=O)(=O)c2ccc(NC(=O)c3oc4ccc(F)cc4c3C)cc2)n1	4.03%
